Assay outcomes as filed in PubChem.
CF NFkB block – inhibitors of PAF-induced NF-kB signaling, primary screen, cell-based, GFP fluorescence, uHTS; KKLEB NF-kB-GFP reporter, GFP fluorescence overnight; inhibition, % at 5 µM; 0.86% of 360,000 active; AID 588850, 2011;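 active means at least 50% inhibition at 5 µM, scaled per plate between neutral and stimulator controls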;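 further: PAF is a Pseudomonas aeruginosa culture filtrate used as stimulus; plate controls were PAF-stimulated DMSO wells for no effect and unstimulated DMSO wells for full effect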
Peg3 promoter – Peg3 promoter-driven luciferase inhibitors, primary screen, cell-based, HeLa, luciferase luminescence. HeLa PEG-Prom luciferase reporter, overnight. inhibition, % at 20 µM. 1.7% of 360,000 active. AID 588405, 2011;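 active means inhibition of at least 50% at 20 µM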
HIF-2a block – HIF-2a reporter inhibitors, primary screen, luminescence, 786-0 RCC cells. 786-0 RCC cells HIF-2a reporter, luciferase luminescence, overnight. inhibition, % at 18.8 µM. 0.72% of 360,000 active;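 active means inhibition of the luminescence signal of 40% or more relative to plate controls, in a single-dose primary screen at 18.75 µM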
TWEAK-Fn14 inh – inhibitors of TWEAK-Fn14 signaling, primary screen, luciferase reporter cells, uHTS; 2% of 360,000 active; TWEAK-stimulated Fn14 reporter cells, luciferase luminescence, 8 h; inhibition, % at 10 µM; in the data active means inhibition above about 50%
KKLEB cytotox – cytotoxicity in KKLEB CF airway cells, primary screen, cytotoxicity control for CF NF-kB inhibitor project, cell-based, uHTS, fluorescence assay plates | KKLEB CF airway cells viability, ATPlite luminescence, overnight; hits give low values; cells stimulated with P. aeruginosa culture filtrate | activity change (cytotoxicity), % at 5 µM | 0.36% of 360,000 active | AID 602141, 2011;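 active means corrected activity change at or below -50% at 5 µM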
TROY signal inh – inhibitors of TROY-driven NF-kB signaling, primary screen, Q293 LMP1-TROYcd cells, NF-kB luciferase, uHTS. Q293 LMP1-TROYcd NF-kB luciferase reporter, 4 h. inhibition, % at 10 µM. 0.98% of 360,000 active;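 active means compounds whose plate-normalised and pattern-corrected inhibition of the luciferase reporter signal at the single screening dose is 50% or more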
An asterisk follows results filed as active. Sampled rows, rich in hits. Any-hit rate of the full collection: about 4%.

SMILES | CF NFkB block | Peg3 promoter | HIF-2a block | TWEAK-Fn14 inh | KKLEB cytotox | TROY signal inh
COc1ccc(C(c2nnnn2C2CCCCC2)N2CCC3(CC2)C(=O)NCN3c2ccccc2)cc1 (stereo not drawn) | 20 | 27 | -5 | 3 | -36 | 17
Cn1cc(C(=O)N2CCCCC2)c2ccccc21 | -3 | -20 | 6 | 18 | -8 | -4
CC(=O)O[C@@H]1/C=C/[C@](C)(O)C[C@@H](C)C/C=C/[C@H]2[C@@H]3O[C@]3(C)[C@@H](C)[C@H]3[C@H](Cc4ccccc4)NC(=O)[C@@]312 | 55* | 39 | -43 | -52 | -53* | -37
Cc1ccc(OP2(=O)Nc3cc(C)c(C)cc3S2)cc1 (stereo not drawn) | -72 | -226 | -8 | 65* | 10 | 40
O=[N+]([O-])c1ccc(N2CCCCCC2)c2ncccc12 | 3 | -13 | -26 | -12 | 11 | -5
C[C@]12CCC3C(CC[C@H]4C[C@H](O)CC[C@]34C)C1C[C@@H](O)[C@H]2O (stereo partly drawn) | -13 | 6 | 5 | 4 | 4 | 13
CC(C)c1ccc(N2C(=O)NC(=O)/C(=C/C=C/c3ccco3)C2=O)cc1 | 84* | 74* | 17 | 19 | -20 | -10
C=C1C(=O)O[C@@H]2C[C@@H](C)[C@H]3C=CC(=O)[C@]3(O)C[C@@H]12 | -47 | 28 | 9 | -32 | 8 | -36
O=[N+]([O-])c1ccc(NCc2ccc(Cl)cc2)c2ccncc12 | 11 | 32 | 14 | 51* | -7 | 43
O=C1NCN(c2ccccc2)C12CCN(C(c1cccc3ccccc13)c1nnnn1-c1ccc3c(c1)OCCO3)CC2 (stereo not drawn) | 10 | 26 | 15 | 37 | -1 | 10
Cc1c(NS(=O)(=O)c2ccccc2)ccc([N+](=O)[O-])c1Cl | 45 | 43 | -20 | 46 | -29 | 59*
CN(C(=O)c1ccc(Cl)nc1)C1(c2ccccc2Cl)CCCCC1=O (stereo not drawn) | 13 | 7 | 11 | -13 | 3 | -20
COc1ccc(N=Cc2c(O)n(Cc3ccccc3)c(=S)[nH]c2=O)c(OC)c1 | 30 | 54* | -65 | -28 | -50 | -36
O=C(CCl)NCC1CCCO1 (stereo not drawn) | -5 | 12 | 8 | 7 | 1 | 2
CN(C)C(=O)Oc1ccc(OCc2nc3ccccc3[nH]2)cc1 | -10 | 17 | 10 | 68* | 9 | 24
Cc1nc2ccc(Br)cc2c(=O)n1-c1ccc([N+](=O)[O-])c(C(F)(F)F)c1 | 4 | 11 | 8 | 36 | -14 | 56*
CCOC(=O)c1c(N)n(CCN2CCCCC2)c2nc3ccccc3nc12 | -26 | 21 | 5 | -11 | 2 | 3
CCCCN1C(=O)/C(=C/C=C/c2ccco2)C(=O)NC1=S | 14 | 5 | 16 | 7 | -8 | 1
COc1ccc2[nH]c(C)c(CCNCc3cc(OC)c(OC)c(OC)c3)c2c1 | 7 | 4 | 16 | -10 | 18 | 5
Cc1ccc2c(c1)NP(=S)(Oc1ccccc1)N2 (stereo not drawn) | -7 | -33 | -29 | -15 | 8 | 3
COC(=O)c1ccc(N2C(=O)CC(N3CCC(n4c(=O)[nH]c5ccccc54)CC3)C2=O)cc1 (stereo not drawn) | -14 | 2 | -1 | -8 | -5 | -1
Cc1ccc(-n2c(=O)[nH]c3ccccc3c2=O)cc1[N+](=O)[O-] | -11 | -79 | -108 | -11 | -29 | -2
COC(=O)c1c(C)n(Cc2ccc3c(c2)OCO3)c2ccc(O)cc12 | 30 | -56 | -66 | 53* | 18 | 12
O=C1NC(=O)N(c2ccccc2)C(=O)/C1=C\C=C\c1ccccc1 | 35 | 61* | 82* | 67* | 18 | -24
Cc1cc(C)c(N=Cc2c(O)[nH]c(=O)[nH]c2=O)c(C)c1 | 14 | 51* | 8 | -7 | -14 | -1
SMILES | CF NFkB block | Peg3 promoter | HIF-2a block | TWEAK-Fn14 inh | KKLEB cytotox | TROY signal inh
CCCCn1c(N)c(C(=O)NCCN2CCOCC2)c2nc3ccccc3nc21 | -5 | 9 | 17 | 3 | -6 | 64*
Cc1ccc(-c2cc(-c3ccc(C)cc3)[n+](-c3ccc(C(=O)[O-])cc3)c(-c3ccc(C)cc3)c2)cc1 | -5 | -8 | -29 | 1 | 7 | -7
COc1ccc(-n2nnnc2C(c2cccc3ccccc23)N2CCC3(CC2)C(=O)NCN3c2ccccc2)cc1 (stereo not drawn) | 7 | 15 | 15 | 53* | -25 | 10
O=C1NCN(c2ccccc2)C12CCN(C(c1ccccc1OC(F)(F)F)c1nnnn1Cc1ccccc1)CC2 (stereo not drawn) | 39 | 91* | -10 | 48 | -26 | 21
Cc1ccc(N2C(=O)NC(=O)/C(=C/c3ccoc3)C2=O)cc1 | 2 | 5 | 25 | 11 | 2 | -4
CN1CCc2cc(O)cc3c2[C@H]1Cc1ccc(O)c(O)c1-3 | -51 | 3 | 20 | 4 | -77* | -2
C[C@]12CCC3C(CC[C@H]4C[C@@H](O)CC[C@]34C)C1CC[C@@H]2N (stereo partly drawn) | 3 | -4 | 12 | -10 | -2 | -17
Nc1c(C(=O)NCCN2CCOCC2)c2nc3ccccc3nc2n1Cc1ccccc1 | 8 | 27 | 20 | 22 | -19 | 8
CCOC(=O)c1cccc(-[n+]2c(-c3ccccc3)cc(-c3ccccc3)cc2-c2ccccc2)c1 | 3 | 27 | -9 | 24 | -5 | -3
Cc1cc2c(C(C)C)c(O)c(O)c(C=O)c2c(O)c1-c1c(C)cc2c(C(C)C)c(O)c(O)c(C=O)c2c1O | 62* | 94* | 89* | 102* | -53* | 66*
Cc1ccc(-c2cc(-c3ccccc3)cc(-c3ccccc3)[n+]2-c2ccccc2)cc1 | 7 | 100* | 0 | 104* | -18 | 84*
COc1ccc(-n2nnnc2C(C2CC2)N2CCC3(CC2)C(=O)NCN3c2ccccc2)cc1 (stereo not drawn) | 19 | 25 | 33 | 3 | -8 | -7
CCC(=O)O[C@H]1CC[C@H]2[C@@H]3CCC4=CC(=O)CC[C@]4(C)[C@H]3CC[C@]12C | 2 | 53* | 11 | -22 | 8 | 20
COc1ccc(-n2c(O)c(/C=C3\C=Nc4ccc(Br)cc43)c(=O)[nH]c2=O)c(OC)c1 | 43 | 11 | 45* | 55* | 2 | -33
O=c1[nH]c2ccccc2n1C1CCN(C(c2cc3ccccc3o2)c2nnnn2Cc2ccccc2)CC1 (stereo not drawn) | 82* | 93* | -22 | 76* | -96* | 46
